{"source": "PubChem BioAssay (NCATS)", "note": "Records with an inconclusive call do not appear. Activity calls are given as the source filed them. The call rests on the fitted dose curve; in most records, active means well fitted cell-killing curve with a large enough effect; inconclusive means small, poorly fitted or top-dose-only effect; inactive means flat fitted curve, though single readings scatter."}
{"test": "Cell Viability - LYMP2-002 (AID 977);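 further: compound exposure lasted 24 h at 37 °C; plate controls were DMSO only for no effect and 92 µM tetraoctylammonium bromide for full effect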", "settings": "LYMP2-002 lymphoblastoid cell viability, qHTS; series mostly up to 92.2 µM; activity change, negative = cytotoxic: at the top concentration", "excerpt": "NIH Chemical Genomics Center [NCGC]\nNIH Molecular Libraries Screening Centers Network [MLSCN]\nNational Institutes of Environmental Health Sciences [NIEHS]\nNational Toxicology Program [NTP]\nWe have developed a 1536-well cell-based assay for quantitative high throughput screening (qHTS) against a number of cell lines to determine in vitro cytotoxicity of small molecules. This particular assay uses a human lymphoblastoid cell line (LYMP2-002) purchased from Coriell Institute for Medical Research.\nNCGC Assay Protocol Summary:\nThe CellTiter-Glo luminescent cell viability assay (Promega) is a homogeneous method to measure the number of viable cells in culture. The end point readout of this assay is based on quantitation of intracellular ATP, an indicator of metabolic activity, using the luciferase reaction. Luciferase catalyzes the oxidation of beetle Luciferin to oxyluciferin and light in the presence of ATP. The luminescent signal is proportional to amount of ATP present.\nUsing the CellTiter-Glo luminescent cell viability assay, the amount of cellular ATP was measured in the lymphoblastoid cell line with complete culture medium following compound treatment for 24 hours. The assay was performed in opaque white Kalypsys 1536-well plates. In the screen, tetraoctylammonium bromide was used as positive control. Library compounds were measured for their ability to cause acute toxicity in the cell line, as reflected by a decrease in intracellular ATP levels, in a concentration-dependent manner. […] AC50 values were determined from concentration-response data modeled with the standard Hill equation.\nqHTS protocol for CellTiter Glo lymphoblastoid cellular assay\n[Step] [Parameter] [Value] [Description]\n1. Reagent; 5 uL; 2500 lymphoblastoid cells/well\n2. Time; 5 hr; 37 C incubation\n4. Controls; 23 nL; Tetraoctylammonium bromide 6.4pM to 92 uM\n5. Time; 24 hr; 37 C incubation\n6. Reagent; 5 uL; CellTiter Glo reagent\n7. Time; 30 min; Room Temperature\n8. Detection; Luminescence; Viewlux plate reader\nKeywords: cell viability, cytotoxicity, lymphoblastoid cell line, luminescence, NTPHTS, NTPHTS_NCGC, NIEHS, DSSTox, MLSMR, MLSCN, NIH Roadmap, qHTS, NCGC"}
{"compound": "O=Cc1ccc(Cl)cc1Cl", "activity change, negative = cytotoxic": "-1.69% (inactive)"}
{"compound": "CCOC(=O)CBr", "activity change, negative = cytotoxic": "-12.3% (inactive)"}
{"compound": "c1ccc(Nc2ccc(Nc3ccccc3)cc2)cc1", "activity change, negative = cytotoxic": "-13.4% (inactive)"}
{"compound": "C=C(C)CCl", "activity change, negative = cytotoxic": "2.23% (inactive)"}
{"compound": "C=CCOCC1CO1", "note": "(stereo not given)", "activity change, negative = cytotoxic": "-4.03% (inactive)"}
{"compound": "Cc1cc(-c2ccc(N)c(C)c2)ccc1N", "activity change, negative = cytotoxic": "-17.2% (inactive)"}
{"compound": "C=CCO", "activity change, negative = cytotoxic": "-0.926% (inactive)"}
{"compound": "CC(C)Br", "activity change, negative = cytotoxic": "-11.2% (inactive)"}
{"compound": "Cc1ccc(N=C=O)cc1N=C=O", "activity change, negative = cytotoxic": "-9.54% (inactive)"}
{"compound": "Nc1ccc(Cc2ccc(N)c(Cl)c2)cc1Cl", "activity change, negative = cytotoxic": "-16.1% (inactive)"}
{"compound": "CC1CC(=O)O1", "note": "(stereo not given)", "activity change, negative = cytotoxic": "-8.41% (inactive)"}
{"compound": "c1ccoc1", "activity change, negative = cytotoxic": "17% (inactive)"}
{"compound": "CCOC(=O)C1OC1(C)c1ccccc1", "note": "(stereo not given)", "activity change, negative = cytotoxic": "-1.57% (inactive)"}
{"compound": "O=C(O)c1cccc(Cl)c1", "activity change, negative = cytotoxic": "1.09% (inactive)"}
{"compound": "ClCCOCCCl", "activity change, negative = cytotoxic": "-16.6% (inactive)"}
{"compound": "O=P(OCCCl)(OCCCl)OCCCl", "activity change, negative = cytotoxic": "4.95% (inactive)"}
{"compound": "O=[N+]([O-])c1ccccc1-c1ccccc1", "activity change, negative = cytotoxic": "16.2% (inactive)"}
{"compound": "Cl/C=C\\Cl", "activity change, negative = cytotoxic": "-3.93% (inactive)"}
{"compound": "ClCCCCl", "activity change, negative = cytotoxic": "10% (inactive)"}
{"compound": "CC(C)(C)OOC(=O)c1ccccc1", "activity change, negative = cytotoxic": "1.03% (inactive)"}
{"compound": "c1ccc(P(c2ccccc2)c2ccccc2)cc1", "activity change, negative = cytotoxic": "-4.31% (inactive)"}
{"compound": "Nc1ccc(Cl)c(Cl)c1", "activity change, negative = cytotoxic": "0.784% (inactive)"}
{"compound": "ClCc1ccccn1", "activity change, negative = cytotoxic": "8.61% (inactive)"}
{"compound": "Cc1cc(N=Nc2ccccc2C)ccc1N", "activity change, negative = cytotoxic": "-26.1% (inactive)"}
{"compound": "CC(C)CON=O", "activity change, negative = cytotoxic": "-6.9% (inactive)"}
{"compound": "CC12CC1(C)C(=O)N(c1cc(Cl)cc(Cl)c1)C2=O", "note": "(stereo not given)", "activity change, negative = cytotoxic": "-5.48% (inactive)"}
{"compound": "ClCc1ccccc1", "activity change, negative = cytotoxic": "-12.6% (inactive)"}
{"compound": "c1ccc(C2CO2)cc1", "note": "(stereo not given)", "activity change, negative = cytotoxic": "19.4% (inactive)"}
{"compound": "C[N+](=O)[O-]", "activity change, negative = cytotoxic": "-6.53% (inactive)"}
{"compound": "Oc1cccc(Cl)c1Cl", "activity change, negative = cytotoxic": "0.983% (inactive)"}
{"compound": "ClCC(Br)CBr", "note": "(stereo not given)", "activity change, negative = cytotoxic": "-0.169% (inactive)"}
{"compound": "C/C=C/CC#N", "activity change, negative = cytotoxic": "4.41% (inactive)"}
{"compound": "CCBr", "activity change, negative = cytotoxic": "6.37% (inactive)"}
{"compound": "O=[N+]([O-])c1ccc(Cl)cc1", "activity change, negative = cytotoxic": "-9.22% (inactive)"}
{"compound": "CCCCCCCCCCCCCl", "activity change, negative = cytotoxic": "2.66% (inactive)"}
{"compound": "Oc1cccc(Cl)c1", "activity change, negative = cytotoxic": "-2.27% (inactive)"}
{"compound": "O=Cc1ccc2c(c1)OCO2", "activity change, negative = cytotoxic": "-4.02% (inactive)"}
{"compound": "OCCBr", "activity change, negative = cytotoxic": "7.65% (inactive)"}
{"compound": "COC(=O)Nc1cccc(OC(=O)Nc2cccc(C)c2)c1", "activity change, negative = cytotoxic": "3.06% (inactive)"}
{"compound": "ClC(Cl)c1ccccc1", "activity change, negative = cytotoxic": "8.43% (inactive)"}
